PubChem BioAssay AID1159580 (chemical genetic matrix, 2015)
Several values for one entry are separate records, joined by “and”; a condition that tells them apart may be missing. Identical values can stand only once. Among all 5,500 compounds or so, about 2,000 (36%) were called active. Not shown: some 18% with an inconclusive outcome. Cut-off read from the data, not from the text of the source: active = normalized growth mostly below about 0.91 (no sharp cut-off); inconclusive = no clear call, values can overlap the other calls; inactive = mostly above about 0.92. The list shows a part of the results.

Experiment: chemical genetic growth profiling, strain panel (AID 1159580);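 note: tested at 20 µM; growth read once vehicle control cultures reached saturation at 30 °C; 1 = growth at the plate median or of vehicle wells; lower values mean less growth of the strain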
Settings: S. cerevisiae deletion strains, growth OD

Measured: normalized growth

CC1CC[C@]2(NC1)O[C@H]1CC3C4CC[C@H]5C[C@@H](O)CC[C@]5(C)C4CC[C@]3(C)[C@H]1[C@@H]2C (stereo not given in full)
active: locus YAL021C, strain ccr4, hits give low values 0.173 | locus YAL026C, strain drs2, hits give low values 0.0682 | locus YAL030W, strain snc1, hits give low values 0.0859 | locus YBL061C, strain skt5, hits give low values 0.109 | locus YBR009C, strain hhf1, hits give low values 0.0771 | locus YBR021W, strain FUR4, hits give low values 0.272 | locus YBR023C, strain chs3, hits give low values 0.102 | locus YBR171W, strain sec66, hits give low values 0.159 | locus YBR229C, strain ROT2, hits give low values 0.107 | locus YBR231C, strain swc5, hits give low values 0.167 | locus YBR279W, strain paf1, hits give low values 0.143 | locus YCL011C, strain gbp2, hits give low values 0.0814 | locus YCL016C, strain dcc1, hits give low values 0.103 | locus YCL029C, strain bik1, hits give low values 0.0809 | locus YCL061C, strain MRC1, hits give low values 0.103 | locus YCL069W, strain vba3, hits give low values 0.0775 | locus YCR088W, strain abp1, hits give low values 0.111 | locus YDL005C, strain med2, hits give low values 0.104 | locus YDL035C, strain GPR1, hits give low values 0.0845 | locus YDL040C, strain nat1, hits give low values 0.164 | locus YDL074C, strain BRE1, hits give low values 0.148 | locus YDL101C, strain DUN1, hits give low values 0.0938 | locus YDL185W, strain tfp1, hits give low values 0.0599 | locus YDL192W, strain arf1, hits give low values 0.0839 | locus YDR001C, strain nth1, hits give low values 0.108 | locus YDR069C, strain doa4, hits give low values 0.386 | locus YDR101C, strain arx1, hits give low values 0.104 | locus YDR137W, strain rgp1, hits give low values 0.534 | locus YDR159W, strain sac3, hits give low values 0.11 | locus YDR162C, strain NBP2, hits give low values 0.0587 | locus YDR195W, strain ref2 0.225 | locus YDR297W, strain sur2, hits give low values 0.102 | locus YDR318W, strain mcm21, hits give low values 0.0797 | locus YDR334W, strain swr1, hits give low values 0.0978 | locus YDR335W, strain msn5, hits give low values 0.101 | locus YDR388W, hits give low values 0.0652 | locus YDR392W, strain spt3, hits give low values 0.0848 | locus YDR502C, strain sam2, hits give low values 0.0839 | locus YEL003W, strain gim4, hits give low values 0.0733 | locus YEL037C, strain rad23, hits give low values 0.197 | locus YEL061C, strain CIN8 (second series), hits give low values 0.0698 | locus YER015W, strain faa2, hits give low values 0.118 | locus YER016W, strain bim1, hits give low values 0.102 | locus YER110C, hits give low values 0.135 | locus YER111C, strain swi4, hits give low values 0.0988 | locus YER155C, strain BEM2 (second series), hits give low values 0.113 | locus YER155C, strain BEM2, hits give low values 0.0788 | locus YER167W, strain BCK2, hits give low values 0.0623 | locus YFR010W, strain ubp6, hits give low values 0.375 | locus YGL078C, strain dbp3, hits give low values 0.124 | locus YGL086W, strain mad1, hits give low values 0.073 | locus YGL167C, strain pmr1, hits give low values 0.319 | locus YGL173C, strain kem1, hits give low values 0.442 | locus YGL227W, strain vid30, hits give low values 0.0819 | locus YGL240W, strain doc1, hits give low values 0.257 | locus YGL248W, strain PDE1, hits give low values 0.0587 | locus YGL253W, strain hxk2, hits give low values 0.0659 | locus YGR135W, strain pre9, hits give low values 0.0764 | locus YGR229C, strain SMI1, hits give low values 0.0768 | locus YGR252W, strain gcn5, hits give low values 0.211 | locus YHR013C, strain ard1, hits give low values 0.136 | locus YHR027C, strain rpn1, hits give low values 0.324 | locus YHR030C, strain SLT2, hits give low values 0.142 | locus YHR079C, strain IRE1 (second series), hits give low values 0.0949 | locus YHR079C, strain IRE1, hits give low values 0.54 | locus YHR094C, strain hxt1, hits give low values 0.0761 | locus YHR129C, strain ARP1, hits give low values 0.0658 | locus YHR142W, strain chs7, hits give low values 0.0852 | locus YHR200W, strain rpn10, hits give low values 0.103 | locus YIL066C, strain RNR3, hits give low values 0.0618 | locus YIL073C, strain SPO22, hits give low values 0.125 | locus YIL125W, strain kgd1, hits give low values 0.102 | locus YIR030C, strain dcg1, hits give low values 0.0851 | locus YJL092W, strain hpr5, hits give low values 0.0924 | locus YJL095W, strain BCK1 (second series), hits give low values 0.0627 | locus YJL095W, strain BCK1, hits give low values 0.0635 and 0.17 | locus YJL115W, strain asf1, hits give low values 0.113 | locus YJL129C, strain trk1, hits give low values 0.102 | locus YJL134W, strain LCB3, hits give low values 0.0651 | locus YJL154C, strain vps35, hits give low values 0.156 | locus YJL164C, strain tpk1, hits give low values 0.0795 | locus YJL166W, strain qcr8, hits give low values 0.0744 | locus YJL168C, strain set2, hits give low values 0.0986 | locus YJL187C, strain SWE1 (second series), hits give low values 0.0801 | locus YJR043C, strain POL32, hits give low values 0.0984
